The list shows a part of the results. The true hit rate is not given.
B1: HC1819 (peptide)
chain: CADPMEECSQAGNASASA
B2: HC2445 (peptide)
chain: CAELEVPCHRAGNASASA
B3: HC1478 (peptide)
chain: CAMGFSYDTRAGNASASA
B4: HC1866 (peptide)
chain: CATTMCSGSWAGNASASA
B5: HC2090 (peptide)
chain: CAVVCCSMSVAGNASASA
B6: FS-2525 (peptide)
chain: CARSKRVLWDAGNASASA
B7: FS-3084 (peptide)
chain: CARSKRGTEDAGNASASA
B8: FS-1691 (peptide)
chain: CARDKRKLGAAGNASASA
B9: FS-1929 (peptide)
chain: CARSKRIWLDAGNASASA
B10: FS-2523 (peptide)
chain: CARSKRALENAGNASASA
B11: FS-2205 (peptide)
chain: CARDKRKQRQAGNASASA
B12: FS-2306 (peptide)
chain: CARSKRRDANAGNASASA
B13: CS6 (peptide)
chain: CADGPDGPEEAGNASASA
B14: HC872 (peptide)
chain: CAVSVIPTSGAGNASASA
B15: HC250 (peptide)
chain: CALALLSCLTAGNASASA
B16: FS-580 (peptide)
chain: CAASIRHARFAGNASASA
B17: HC1130 (peptide)
chain: CADAAARVTAAGNASASA
B18: FS-379 (peptide)
chain: CASCQRRTRFAGNASASA
B19: HC747 (peptide)
chain: CAAGHAVGIFAGNASASA
B20: FS-1309 (peptide)
chain: CAASHRSTRFAGNASASA
B21: FS-220 (peptide)
chain: CADAARVARFAGNASASA
B22: FS-1586 (peptide)
chain: CAASPRVARFAGNASASA
B23: HC2358 (peptide)
chain: CAEVTCHRPSAGNASASA
B24: HC2540 (peptide)
chain: CASTPCSCHLAGNASASA
B25: HC2079 (peptide)
chain: CAVVCCSMPYAGNASASA
B26: HC1773 (peptide)
chain: CAMEECSQHRAGNASASA
B27: HC677 (peptide)
chain: CAAQQTRGLLAGNASASA

Target: furin, P09958
Assay: furin cleavage Z-score vs untreated control; higher = more cleavage, active = 3.5 or more, inactive = 1 or less, 8 variable residues between constant flanks
Description: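 Multiplexed peptide-cDNA fusion cleavage assay. 8-mer variable peptides flanked by constant Cys-Ala (N-term) and Ala-Gly-Asn-Ala-Ser-Ala-Ser-Ala (C-term) and conjugated to a cDNA oligonucleotide were bead-immobilised via the N-terminus. They were treated with purified furin at a 1:10 enzyme:substrate ratio in 50 mM HEPES pH 7.5, 1 mM CaCl2, 100 mM NaCl for 7.5, 15 or 30 min. Released cDNA was counted by next-generation sequencing, and log counts versus no-furin controls were lowess-adjusted and converted to robust Z-scores.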

Chain of furin, P09958 (P09958 whole entry): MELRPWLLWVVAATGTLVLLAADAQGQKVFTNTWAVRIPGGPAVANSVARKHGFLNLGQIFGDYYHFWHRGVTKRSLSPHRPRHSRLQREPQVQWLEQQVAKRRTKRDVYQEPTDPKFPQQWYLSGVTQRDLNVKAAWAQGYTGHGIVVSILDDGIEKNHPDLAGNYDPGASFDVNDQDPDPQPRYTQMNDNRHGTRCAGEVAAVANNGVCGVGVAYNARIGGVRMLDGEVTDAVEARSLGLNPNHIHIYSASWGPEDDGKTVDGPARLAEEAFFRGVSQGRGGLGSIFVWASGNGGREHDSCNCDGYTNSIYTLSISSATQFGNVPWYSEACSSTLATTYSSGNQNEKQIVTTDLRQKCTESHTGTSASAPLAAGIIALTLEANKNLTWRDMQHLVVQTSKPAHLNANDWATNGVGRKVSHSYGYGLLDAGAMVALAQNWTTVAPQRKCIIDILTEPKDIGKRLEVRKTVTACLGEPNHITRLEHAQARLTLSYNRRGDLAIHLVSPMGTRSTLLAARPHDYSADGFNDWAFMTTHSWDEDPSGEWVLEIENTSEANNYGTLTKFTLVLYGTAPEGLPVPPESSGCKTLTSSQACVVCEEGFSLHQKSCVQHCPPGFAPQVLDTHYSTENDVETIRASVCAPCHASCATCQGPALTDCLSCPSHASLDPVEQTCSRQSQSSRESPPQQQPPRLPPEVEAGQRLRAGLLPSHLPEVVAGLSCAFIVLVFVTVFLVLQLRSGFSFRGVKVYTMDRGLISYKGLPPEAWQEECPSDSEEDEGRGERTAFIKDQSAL

Row | Sequence | furin cleavage Z-score (7.5 min) | furin cleavage Z-score (15 min) | furin cleavage Z-score (30 min)
1 | B1 | 0.273 (inactive) | -1.88 (inactive) | -0.65 (inactive)
2 | B2 | 0.172 (inactive) | 0.852 (inactive) | 0.435 (inactive)
3 | B3 | -0.658 (inactive) | -1.06 (inactive) | -0.421 (inactive)
4 | B4 | -0.934 (inactive) | -1.58 (inactive) | -0.286 (inactive)
5 | B5 | -0.627 (inactive) | 0.955 (inactive) | 1.16
6 | B6 | -1.38 (inactive) | -1.33 (inactive) | -0.22 (inactive)
7 | B7 | 8.96 (active) | 9.33 (active) | 8.39 (active)
8 | B8 | -0.964 (inactive) | 0.648 (inactive) | 1.45
9 | B9 | 0.312 (inactive) | 0.0956 (inactive) | 0.362 (inactive)
10 | B10 | 9.22 (active) | 11 (active) | 8.18 (active)
11 | B11 | 1.77 | 4.76 (active) | 3.43
12 | B12 | -0.438 (inactive) | 0.401 (inactive) | 2.07
13 | B13 | -0.625 (inactive) | -0.697 (inactive) | 0.000165 (inactive)
14 | B14 | -1.15 (inactive) | -1.43 (inactive) | -0.759 (inactive)
15 | B15 | 0.23 (inactive) | 0.192 (inactive) | 0.0802 (inactive)
16 | B16 | 4.24 (active) | 6.42 (active) | 7.16 (active)
17 | B17 | -0.857 (inactive) | -0.374 (inactive) | -0.0041 (inactive)
18 | B18 | -0.682 (inactive) | 1.81 | 2.4
19 | B19 | 0.991 (inactive) | -0.922 (inactive) | -0.149 (inactive)
20 | B20 | 0.749 (inactive) | 3.07 | 5.05 (active)
21 | B21 | 1.88 | 3.12 | 3.56 (active)
22 | B22 | 7.18 (active) | 7.05 (active) | 9.24 (active)
23 | B23 | 0.503 (inactive) | 1.09 | -0.419 (inactive)
24 | B24 | -2.32 (inactive) | -0.121 (inactive) | -0.978 (inactive)
25 | B25 | 1.07 | 1.5 | 0.76 (inactive)
26 | B26 | 0.467 (inactive) | 0.921 (inactive) | 2.83
27 | B27 | -1.39 (inactive) | -0.431 (inactive) | 0.105 (inactive)
